According to PubChem BioAssay (Tox21):
Activity calls are given as the source filed them. Unless noted, calls follow the shape of the dose curve; as a rule, active = well fitted curve in the direction sought with a large enough effect in the repeat runs; inconclusive = weak or mixed curves; inactive = no such curve, though single readings can be large; an effect the other way counts as inactive or inconclusive.

Legend:
[1] = qHTS assay to identify small molecule antagonists of the thyroid receptor (TR) signaling pathway - cell viability counter screen (AID 743064); also: nearly all actives have a fitted effect of over 50% in size; also: potency is read from the fitted curve at half-maximal effect
In short: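 Same-well viability check: GH3.TRE-Luc cells stimulated with 1 nM T3 alongside test compound for 23.5 h, followed by CellTiter-Fluor fluorescence.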

[2] = qHTS assay to identify small molecule antagonists of the thyroid receptor (TR) signaling pathway (AID 743065); also: nearly all actives have a fitted effect of over 55% in size; also: potency is read from the fitted curve at half-maximal effect
In short: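 GH3.TRE-Luc rat pituitary cells (two TREs driving luciferase) were dosed with compound, then stimulated with 1 nM T3 (final) for 23.5 h at 37 C. ONE-Glo luminescence was the read-out, with CellTiter-Fluor fluorescence as the cytotoxicity counter-screen.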

[3] = system: thyroid hormone receptor (rat, GH3 cells); assay: qHTS assay to identify small molecule agonists of the thyroid receptor (TR) signaling pathway (AID 743066; calls by dose curve)
[4] = molecular target: Estrogen receptor (Homo sapiens) (UniProt P03372); assay: qHTS assay to identify small molecule antagonists of the estrogen receptor alpha (ER-alpha) signaling pathway (AID 743069; active = well fitted curve in the direction sought with a large enough effect in the signal ratio in the repeat runs, not every such curve was filed as active; inconclusive = weak or mixed curves, or effect the other way; inactive = no such curve, though single readings can be large or run the other way; the % refers to the signal ratio)
Chain of Estrogen receptor (Homo sapiens) (P03372 whole entry, looked up): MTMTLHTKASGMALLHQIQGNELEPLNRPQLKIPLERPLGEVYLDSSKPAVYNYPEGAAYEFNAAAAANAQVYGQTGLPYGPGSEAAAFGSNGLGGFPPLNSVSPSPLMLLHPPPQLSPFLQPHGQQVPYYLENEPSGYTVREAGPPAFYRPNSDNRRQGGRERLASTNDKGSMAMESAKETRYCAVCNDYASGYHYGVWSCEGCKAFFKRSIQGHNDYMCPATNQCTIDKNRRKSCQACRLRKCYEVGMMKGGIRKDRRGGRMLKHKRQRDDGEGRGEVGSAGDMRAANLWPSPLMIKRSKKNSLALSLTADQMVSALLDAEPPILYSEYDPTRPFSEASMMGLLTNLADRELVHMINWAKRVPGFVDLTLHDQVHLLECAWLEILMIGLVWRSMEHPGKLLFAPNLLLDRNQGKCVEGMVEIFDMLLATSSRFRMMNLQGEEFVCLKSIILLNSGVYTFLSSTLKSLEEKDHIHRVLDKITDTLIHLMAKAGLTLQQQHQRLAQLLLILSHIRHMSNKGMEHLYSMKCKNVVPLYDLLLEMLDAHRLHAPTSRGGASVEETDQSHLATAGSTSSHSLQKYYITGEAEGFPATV
In short: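 In this cell-based reporter format, GripTite HEK293 cells harbouring ER-alpha-UAS-bla were grown overnight with 2% charcoal-stripped FBS, dosed with DMSO-dissolved compounds, then challenged with 17beta-estradiol. After 18 hr at 37C, beta-lactamase activity was detected by FRET fluorescence.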

[5] = qHTS assay to identify small molecule antagonists of the estrogen receptor alpha (ER-alpha) signaling pathway - cell viability counter screen (AID 743074; calls by dose curve; also: nearly all actives have a fitted effect of over 45% in size)
[6] = molecular target: Estrogen receptor (Homo sapiens) (UniProt P03372); assay: qHTS assay to identify small molecule agonists of the estrogen receptor alpha (ER-alpha) signaling pathway (AID 743075; calls by dose curve; also: potency is read from the fitted curve at half-maximal effect)
[7] = molecular target: Estrogen receptor (Homo sapiens) (UniProt P03372); assay: qHTS assay to identify small molecule agonists of the estrogen receptor alpha (ER-alpha) signaling pathway using the BG1 cell line (AID 743079); settings: BG1Luc4E2 cells, ERE-luciferase agonist, 22 h; activation: at 70.3 µM (top of the series); also: nearly all actives have a fitted effect of over 20% in size; also: potency is read from the fitted curve at half-maximal effect
[8] = qHTS assay to identify small molecule antagonists of the estrogen receptor alpha (ER-alpha) signaling pathway using the BG1 cell line (AID 743080; calls by dose curve;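 also: BG1 cells stimulated with 17beta-estradiol alongside compound; nearly all actives have a fitted effect of over 25% in size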)
In short: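 Quantitative HTS on the Tox21 10K library: BG1 cells with endogenous ER-alpha and ERE-luciferase reporter, 17beta-estradiol stimulation, 21.5 h compound exposure, luminescence endpoint with parallel fluorescence cytotoxicity counter-read.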

[9] = qHTS assay to identify small molecule antagonists of the estrogen receptor alpha (ER-alpha) signaling pathway using the BG1 cell line - cell viability counter screen (AID 743081);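 also: compound given together with 17beta-estradiol as the ER stimulus; nearly all actives have a fitted effect of over 45% in size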
[10] = molecular target: Aromatase (Homo sapiens) (UniProt P11511); assay: qHTS assay to identify aromatase inhibitors (AID 743083); also: nearly all actives have a fitted effect of over 55% in size
Chain of Aromatase (Homo sapiens) (P11511 whole entry, looked up): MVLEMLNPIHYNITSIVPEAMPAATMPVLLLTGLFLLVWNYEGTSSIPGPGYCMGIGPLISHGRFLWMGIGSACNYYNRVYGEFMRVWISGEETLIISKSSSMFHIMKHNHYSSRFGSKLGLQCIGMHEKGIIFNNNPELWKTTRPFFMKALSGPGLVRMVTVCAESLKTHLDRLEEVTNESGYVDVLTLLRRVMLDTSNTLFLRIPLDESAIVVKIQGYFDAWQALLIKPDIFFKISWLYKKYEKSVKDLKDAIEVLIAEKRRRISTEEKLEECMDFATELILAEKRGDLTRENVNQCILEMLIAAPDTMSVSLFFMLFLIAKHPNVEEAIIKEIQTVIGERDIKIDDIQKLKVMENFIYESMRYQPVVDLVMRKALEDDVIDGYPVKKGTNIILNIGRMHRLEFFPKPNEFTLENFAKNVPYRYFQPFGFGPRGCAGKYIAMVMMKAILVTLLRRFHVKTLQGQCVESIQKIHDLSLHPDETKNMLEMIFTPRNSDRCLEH

[11] = qHTS assay to identify aromatase inhibitors - cell viability counter screen (AID 743084);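 also: cells stimulated with testosterone during compound exposure; nearly all actives have a fitted effect of over 55% in size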
[12] = molecular target: Aryl hydrocarbon receptor (Homo sapiens) (UniProt P35869); assay: qHTS assay to identify small molecule that activate the aryl hydrocarbon receptor (AhR) signaling pathway (AID 743085);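 also: HG2L7.5c1 human HepG2 liver cells with stably integrated DRE-driven firefly reporter; nearly all actives have a fitted effect of over 15% in size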
Chain of Aryl hydrocarbon receptor (Homo sapiens) (P35869 whole entry, looked up): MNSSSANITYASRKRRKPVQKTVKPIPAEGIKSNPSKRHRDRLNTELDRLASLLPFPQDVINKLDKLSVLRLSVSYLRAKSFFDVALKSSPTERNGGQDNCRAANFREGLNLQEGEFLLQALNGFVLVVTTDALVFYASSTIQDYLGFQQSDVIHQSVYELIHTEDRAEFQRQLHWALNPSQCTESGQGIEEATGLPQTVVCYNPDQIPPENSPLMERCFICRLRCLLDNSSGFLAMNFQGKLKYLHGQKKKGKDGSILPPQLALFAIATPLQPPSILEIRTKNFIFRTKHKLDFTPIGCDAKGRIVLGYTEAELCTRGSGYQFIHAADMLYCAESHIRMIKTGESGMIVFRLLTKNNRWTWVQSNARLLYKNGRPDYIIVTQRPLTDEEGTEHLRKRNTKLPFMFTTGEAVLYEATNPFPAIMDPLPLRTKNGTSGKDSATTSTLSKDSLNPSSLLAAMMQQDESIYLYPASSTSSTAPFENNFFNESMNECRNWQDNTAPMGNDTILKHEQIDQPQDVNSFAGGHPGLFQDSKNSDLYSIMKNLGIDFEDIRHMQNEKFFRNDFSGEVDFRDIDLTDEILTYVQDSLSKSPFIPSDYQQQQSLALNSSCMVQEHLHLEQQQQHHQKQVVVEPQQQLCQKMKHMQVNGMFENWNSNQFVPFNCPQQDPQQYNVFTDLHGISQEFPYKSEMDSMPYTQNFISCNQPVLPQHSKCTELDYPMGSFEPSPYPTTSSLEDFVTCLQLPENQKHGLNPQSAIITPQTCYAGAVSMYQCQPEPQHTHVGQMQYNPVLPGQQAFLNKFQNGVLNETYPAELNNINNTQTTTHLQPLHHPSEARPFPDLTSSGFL
In short: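 Reporter assay in engineered HepG2 line HG2L7.5c1, whose plasmid carries twenty dioxin responsive elements upstream of firefly luciferase. Treatment lasted 24 h at 37C; ONE-Glo luminescence gauged induction.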

[13] = qHTS assay to identify small molecule that activate the aryl hydrocarbon receptor (AhR) signaling pathway - cell viability counter screen (AID 743086);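 also: HepG2 liver cells carrying the AhR DRE luciferase reporter; nearly all actives have a fitted effect of over 45% in size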
In short: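 HepG2-AhR-luc (HG2L7.5c1) cells, 4000/well, treated 24 h at 37 C with compound; viability measured as CellTiter-Fluor fluorescence after 30 min in the same wells as the luciferase read.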

[14] = molecular target: Peroxisome proliferator-activated receptor gamma (Homo sapiens) (UniProt P37231); assay: qHTS assay to identify small molecule agonists of the peroxisome proliferator-activated receptor gamma (PPARg) signaling pathway (AID 743094; active = well fitted activation curve with a large enough effect in the signal ratio in the repeat runs, not every such curve was filed as active; inconclusive = weak or mixed curves, or effect the other way; inactive = no such curve, though single readings can be large or run the other way; the % refers to the signal ratio; also: potency is read from the fitted curve at half-maximal effect)
Chain of Peroxisome proliferator-activated receptor gamma (Homo sapiens) (P37231 whole entry, looked up): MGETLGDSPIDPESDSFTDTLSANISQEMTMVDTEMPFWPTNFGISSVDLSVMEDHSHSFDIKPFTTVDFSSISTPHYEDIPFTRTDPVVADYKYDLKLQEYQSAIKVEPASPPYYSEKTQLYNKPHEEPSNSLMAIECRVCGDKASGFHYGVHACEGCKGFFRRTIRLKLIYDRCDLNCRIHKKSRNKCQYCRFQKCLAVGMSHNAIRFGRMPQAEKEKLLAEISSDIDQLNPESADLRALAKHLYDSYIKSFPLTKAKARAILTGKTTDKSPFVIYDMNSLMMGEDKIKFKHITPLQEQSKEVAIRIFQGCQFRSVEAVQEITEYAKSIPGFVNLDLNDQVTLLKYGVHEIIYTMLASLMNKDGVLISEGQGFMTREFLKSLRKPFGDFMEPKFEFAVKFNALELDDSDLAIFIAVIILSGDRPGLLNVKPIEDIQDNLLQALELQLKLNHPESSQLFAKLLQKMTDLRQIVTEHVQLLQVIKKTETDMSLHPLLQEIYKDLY
In short: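 Fluorescence-based beta-lactamase readout in HEK293H PPARg UAS-bla cells after 17 h compound exposure (37C) and 1 h B/G FRET substrate incubation at room temperature.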

[15] = molecular target: Peroxisome proliferator-activated receptor gamma (Homo sapiens) (UniProt P37231); assay: qHTS assay to identify small molecule antagonists of the peroxisome proliferator-activated receptor gamma (PPARg) signaling pathway (AID 743191; calls by dose curve; also: nearly all actives have a fitted effect of over 30% in size)
In short: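 GeneBLAzer PPARg UAS-bla HEK293H cells, 5 h post-plating, exposed to compounds 17 h at 37C. LiveBLAzer B/G FRET substrate added for 1 h at room temperature; beta-lactamase reporter read by fluorescence intensity.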

[16] = qHTS assay to identify small molecule antagonists of the peroxisome proliferator-activated receptor gamma (PPARg) signaling pathway - cell viability counter screen (AID 743194); also: nearly all actives have a fitted effect of over 55% in size
In short: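 Cytotoxicity counter screen in PPARg-bla HEK293H cells, same wells as reporter assay. Compounds plus 50 nM rosiglitazone (final) for 17 h at 37 C, then viability read by CellTiter-Glo luminescence.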

[17] = qHTS assay for small molecule agonists of the antioxidant response element (ARE) signaling pathway (AID 743202; active = well fitted activation curve with a large enough effect in the signal ratio in the repeat runs, not every such curve was filed as active; inconclusive = weak or mixed curves, or effect the other way; inactive = no such curve, though single readings can be large or run the other way; the % refers to the signal ratio; also: potency is read from the fitted curve at half-maximal effect)
In short: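 HepG2 ARE-bla cells; 16 h treatment at 37 C; FRET-based beta-lactamase fluorescence read after 2 h substrate incubation at room temperature.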

[18] = qHTS assay for small molecule agonists of the antioxidant response element (ARE) signaling pathway - cell viability counter screen (AID 743203; calls by dose curve; also: nearly all actives have a fitted effect of over 55% in size)
In short: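 Parallel cytotoxicity read-out for the ARE-bla screen: HepG2 reporter cells, 16 hrs with compounds, then CellTiter-Glo luminescence.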

[19] = qHTS assay for small molecule activators of the heat shock response signaling pathway - cell viability counter screen (AID 743209); also: nearly all actives have a fitted effect of over 50% in size
In short: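 To flag cytotoxic compounds, HSE-bla HeLa cells plated at 1500 cells/well were dosed for 5 h at 37 C, followed by the reporter FRET read and then CellTiter-Glo, with luminescence recorded 30 min after reagent addition.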

[20] = qHTS assay for small molecule activators of the heat shock response signaling pathway (AID 743210; active = well fitted activation curve with a large enough effect in the signal ratio in the repeat runs, with a control signal flat, not every such curve was filed as active; inconclusive = weak or mixed curves; the % refers to the signal ratio;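 also: HeLa cells with beta-lactamase reporter driven by heat shock elements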)
In short: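 Following overnight attachment, HSE-bla HeLa cells received test compounds for 5 h at 37 C; beta-lactamase activity was then detected via FRET substrate fluorescence.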

Measured: Potency

Brc1cc2ccccc2c2ccccc12
inactive: [1] | [2] | [3] | [4] | [5] | [6] | [7] | [8] | [9] | [10] | [11] | [12] | [13] | [14] | [15] | [16] | [17] | [18] | [19] | [20]

Cc1cc2c(OCC(CNC(C)(C)C)OC(=O)c3ccccc3)cccc2[nH]1 (configuration not stated)
inactive: [3] | [4] | [5] | [6] | [7] | [8] | [9] | [10] | [11] | [12] | [13] | [14] | [15] | [16] | [17] | [18] | [19]
active: [1] 11.9 µM | [2] 26.6 µM

O=Cc1c2ccccc2c(Cl)c2ccccc12
inactive: [1] | [2] | [3] | [4] | [5] | [7] | [8] | [9] | [10] | [11] | [12] | [13] | [16] | [18] | [19]
active: [6] 13.5 µM [inconclusive] | [14] 9.53 µM | [17] 29.9 µM

O=C(OC(=O)c1ccccc1)c1ccccc1
inactive: [1] | [2] | [3] | [4] | [5] | [6] | [7] | [8] | [9] | [10] | [11] | [12] | [13] | [14] | [15] | [16] | [17] | [18] | [19] | [20]

CCN(CC)CCNC(=O)COc1ccc(OC)cc1
inactive: [1] | [2] | [3] | [4] | [5] | [6] | [8] | [9] | [10] | [11] | [12] | [13] | [14] | [15] | [17] | [18] | [19]
active: [7] 23.7 µM

CC(C)(C)C(=O)C(=O)O
inactive: [1] | [2] | [3] | [4] | [5] | [6] | [7] | [8] | [9] | [10] | [11] | [12] | [13] | [14] | [15] | [16] | [18] | [19]

OCCOCC#CCOCCO
inactive: [1] | [2] | [3] | [4] | [5] | [6] | [7] | [8] | [9] | [10] | [11] | [12] | [13] | [14] | [15] | [16] | [17] | [18] | [19] | [20]

C=CC(=O)[O-].C=CC(=O)[O-].[Zn+2]
inactive: [1] | [2] | [3] | [4] | [5] | [6] | [7] | [8] | [9] | [10] | [11] | [12] | [13] | [14] | [16] | [18] | [19]

O[C@@H]1CO[C@H]2[C@@H]1OC[C@@H]2O
inactive: [1] | [2] | [3] | [4] | [5] | [6] | [7] | [8] | [9] | [10] | [11] | [12] | [13] | [14] | [15] | [16] | [17] | [18] | [19] | [20]

C=COCC(C)C
inactive: [1] | [2] | [3] | [4] | [5] | [6] | [7] | [8] | [9] | [10] | [11] | [12] | [13] | [14] | [15] | [17] | [18] | [19]

Cc1cc(C)cc(N)c1
inactive: [1] | [2] | [3] | [4] | [5] | [6] | [7] | [8] | [9] | [10] | [11] | [12] | [13] | [15] | [16] | [17] | [18] | [19] | [20]

C=C(C)C(=O)OCCCCCCCCCCCCC
inactive: [1] | [2] | [3] | [4] | [5] | [6] | [7] | [8] | [9] | [10] | [11] | [12] | [13] | [14] | [15] | [17] | [18] | [19] | [20]

O=C(O)CCCCCCCCCCCBr
inactive: [1] | [2] | [3] | [4] | [5] | [6] | [7] | [8] | [9] | [10] | [11] | [12] | [13] | [16] | [18] | [19] | [20]

N#CCc1ccc(Cl)cc1Cl
inactive: [1] | [2] | [3] | [4] | [5] | [6] | [7] | [8] | [9] | [10] | [11] | [12] | [13] | [14] | [15] | [16] | [17] | [18] | [19]
